Test results as given in the supplement of paper PMC11732987, “Enantioselective OTUD7B fragment discovery through chemoproteomics screening and high-throughput optimisation” (Communications Chemistry, 2025).

Key:
Assay in all cases: log2 ratio of Biotin-Ahx-Ub-VS probe labelling (fragment/DMSO); higher = less target engagement (more negative = stronger competition), active = hit call of the paper (q ≤ 0.05, log2 ratio ≤ -1)
Conditions in all cases: compound concentration: 200 uM; treatment time: 3 h
[1] = target: USP34 (UniProt Q70CQ2)
Summary of the method: (§1)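 HEK293T lysate in Tris/CHAPS/IGEPAL buffer with protease inhibitors (495 µg per sample) was given fragment at 200 µM or vehicle for 3 h, in triplicate. It then received Biotin-Ahx-Ub-VS at 0.5 µM final for 1 h. Labelled DUBs were NeutrAvidin-enriched, digested with LysC and trypsin, and run by diaPASEF LC-MS/MS. Values are average log2 fragment/vehicle ratios by unpaired t-test on global-median-normalised Spectronaut quantities of proteins with ≥2 unique peptides.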

[2] = target: T1, USP36 (UniProt Q9P275)
T1 sequence (whole entry): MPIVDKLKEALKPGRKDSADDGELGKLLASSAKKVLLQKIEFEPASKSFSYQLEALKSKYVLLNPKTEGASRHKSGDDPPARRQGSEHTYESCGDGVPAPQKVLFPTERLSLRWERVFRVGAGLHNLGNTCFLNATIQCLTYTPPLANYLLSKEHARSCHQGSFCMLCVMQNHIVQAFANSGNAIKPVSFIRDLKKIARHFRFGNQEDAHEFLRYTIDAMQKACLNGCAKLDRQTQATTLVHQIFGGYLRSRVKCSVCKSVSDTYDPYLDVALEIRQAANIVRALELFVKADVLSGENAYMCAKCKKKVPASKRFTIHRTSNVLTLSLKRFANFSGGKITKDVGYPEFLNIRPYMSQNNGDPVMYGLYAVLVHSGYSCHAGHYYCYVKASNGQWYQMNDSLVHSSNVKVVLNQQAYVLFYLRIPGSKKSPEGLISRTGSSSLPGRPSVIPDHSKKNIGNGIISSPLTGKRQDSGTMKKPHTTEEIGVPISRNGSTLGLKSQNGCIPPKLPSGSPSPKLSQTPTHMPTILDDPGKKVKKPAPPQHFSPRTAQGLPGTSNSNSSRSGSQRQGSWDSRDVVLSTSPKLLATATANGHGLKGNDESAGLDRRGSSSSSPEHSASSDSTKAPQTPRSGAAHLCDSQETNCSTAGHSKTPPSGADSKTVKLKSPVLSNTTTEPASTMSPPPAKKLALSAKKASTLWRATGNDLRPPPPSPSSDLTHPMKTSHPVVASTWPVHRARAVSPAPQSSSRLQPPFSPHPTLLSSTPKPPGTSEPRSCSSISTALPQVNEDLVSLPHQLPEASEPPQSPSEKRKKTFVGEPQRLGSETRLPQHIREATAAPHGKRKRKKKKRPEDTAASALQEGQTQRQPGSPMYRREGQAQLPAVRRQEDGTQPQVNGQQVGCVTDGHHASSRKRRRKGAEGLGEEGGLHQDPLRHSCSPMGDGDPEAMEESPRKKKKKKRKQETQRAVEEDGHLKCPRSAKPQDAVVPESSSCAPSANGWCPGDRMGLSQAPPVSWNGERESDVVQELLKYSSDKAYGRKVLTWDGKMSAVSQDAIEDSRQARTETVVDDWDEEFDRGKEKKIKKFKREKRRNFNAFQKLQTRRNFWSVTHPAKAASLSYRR
Summary of the method: as §1

[3] = target: T2, USP38 (UniProt Q8NB14)
T2 sequence (whole entry): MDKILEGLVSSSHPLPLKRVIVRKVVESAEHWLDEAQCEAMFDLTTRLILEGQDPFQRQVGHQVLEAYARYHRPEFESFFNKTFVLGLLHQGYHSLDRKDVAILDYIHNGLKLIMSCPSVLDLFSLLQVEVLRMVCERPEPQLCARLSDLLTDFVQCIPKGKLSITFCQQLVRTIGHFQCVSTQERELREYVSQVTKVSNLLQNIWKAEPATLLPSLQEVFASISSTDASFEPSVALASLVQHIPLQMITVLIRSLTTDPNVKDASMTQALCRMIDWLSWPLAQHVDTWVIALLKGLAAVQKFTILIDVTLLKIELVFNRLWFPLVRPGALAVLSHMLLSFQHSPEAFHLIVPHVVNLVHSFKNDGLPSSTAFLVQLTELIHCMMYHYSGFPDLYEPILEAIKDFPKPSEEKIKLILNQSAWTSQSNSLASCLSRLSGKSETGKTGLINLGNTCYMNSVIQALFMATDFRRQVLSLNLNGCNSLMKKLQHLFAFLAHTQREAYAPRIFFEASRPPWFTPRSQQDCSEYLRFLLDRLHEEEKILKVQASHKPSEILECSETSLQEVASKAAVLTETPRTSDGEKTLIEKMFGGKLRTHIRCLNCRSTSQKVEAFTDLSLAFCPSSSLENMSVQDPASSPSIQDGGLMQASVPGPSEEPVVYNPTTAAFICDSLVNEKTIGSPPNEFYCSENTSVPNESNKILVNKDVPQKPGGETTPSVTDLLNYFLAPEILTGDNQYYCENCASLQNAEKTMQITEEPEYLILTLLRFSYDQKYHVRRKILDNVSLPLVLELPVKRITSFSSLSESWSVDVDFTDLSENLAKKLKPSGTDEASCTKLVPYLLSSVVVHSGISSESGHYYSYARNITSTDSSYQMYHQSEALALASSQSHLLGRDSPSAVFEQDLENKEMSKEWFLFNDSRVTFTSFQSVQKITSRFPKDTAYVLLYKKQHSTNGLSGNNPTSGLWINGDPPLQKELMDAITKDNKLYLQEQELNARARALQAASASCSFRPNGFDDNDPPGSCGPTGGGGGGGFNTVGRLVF
Summary of the method: as §1

[4] = target: T3, USP39 (UniProt Q53GS9)
T3 sequence (whole entry): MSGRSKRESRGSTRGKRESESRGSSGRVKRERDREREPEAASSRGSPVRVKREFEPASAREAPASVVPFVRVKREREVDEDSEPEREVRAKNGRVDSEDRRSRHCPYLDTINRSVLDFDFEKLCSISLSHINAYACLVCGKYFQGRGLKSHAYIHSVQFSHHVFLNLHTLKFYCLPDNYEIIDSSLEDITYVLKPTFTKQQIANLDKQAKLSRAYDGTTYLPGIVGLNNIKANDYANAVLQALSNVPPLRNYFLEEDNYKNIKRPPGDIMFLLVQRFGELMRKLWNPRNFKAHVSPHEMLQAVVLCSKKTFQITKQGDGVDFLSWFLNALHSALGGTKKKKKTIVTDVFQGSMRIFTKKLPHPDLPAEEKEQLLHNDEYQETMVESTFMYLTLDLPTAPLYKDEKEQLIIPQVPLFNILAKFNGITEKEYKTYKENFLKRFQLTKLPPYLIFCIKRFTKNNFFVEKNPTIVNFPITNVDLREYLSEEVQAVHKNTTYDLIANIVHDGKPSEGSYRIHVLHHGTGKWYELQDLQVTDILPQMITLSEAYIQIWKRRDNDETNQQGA
Summary of the method: as §1

[5] = target: T4, USP4 (UniProt Q13107)
T4 sequence (whole entry): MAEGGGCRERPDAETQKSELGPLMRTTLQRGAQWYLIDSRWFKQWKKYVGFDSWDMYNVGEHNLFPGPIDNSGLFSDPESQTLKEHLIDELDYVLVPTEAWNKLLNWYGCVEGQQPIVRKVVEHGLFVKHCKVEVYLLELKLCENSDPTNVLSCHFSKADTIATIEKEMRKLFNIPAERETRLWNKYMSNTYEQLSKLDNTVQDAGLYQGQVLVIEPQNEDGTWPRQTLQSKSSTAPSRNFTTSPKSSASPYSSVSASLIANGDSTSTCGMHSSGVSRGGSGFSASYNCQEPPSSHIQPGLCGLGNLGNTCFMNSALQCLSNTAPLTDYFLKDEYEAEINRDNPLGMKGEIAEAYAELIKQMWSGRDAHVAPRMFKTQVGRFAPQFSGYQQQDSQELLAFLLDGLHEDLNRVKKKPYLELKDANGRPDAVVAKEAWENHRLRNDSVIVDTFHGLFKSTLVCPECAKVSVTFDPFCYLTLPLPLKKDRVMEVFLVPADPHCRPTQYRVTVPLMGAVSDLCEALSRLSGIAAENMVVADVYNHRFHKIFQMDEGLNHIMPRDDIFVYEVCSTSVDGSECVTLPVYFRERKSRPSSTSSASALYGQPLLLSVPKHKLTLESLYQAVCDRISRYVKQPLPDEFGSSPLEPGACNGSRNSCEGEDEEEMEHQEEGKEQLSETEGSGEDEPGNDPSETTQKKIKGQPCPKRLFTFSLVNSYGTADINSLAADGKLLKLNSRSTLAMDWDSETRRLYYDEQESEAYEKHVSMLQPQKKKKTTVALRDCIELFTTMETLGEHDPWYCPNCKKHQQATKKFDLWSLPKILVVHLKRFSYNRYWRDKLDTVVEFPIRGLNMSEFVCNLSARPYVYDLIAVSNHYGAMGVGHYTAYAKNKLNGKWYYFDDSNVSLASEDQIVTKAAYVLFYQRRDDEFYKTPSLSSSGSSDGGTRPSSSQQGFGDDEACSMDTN
Summary of the method: as §1

Measured: log2 ratio of Biotin-Ahx-Ub-VS probe labelling

Sequence of USP34 (Q70CQ2 whole entry, the tested form may be a part): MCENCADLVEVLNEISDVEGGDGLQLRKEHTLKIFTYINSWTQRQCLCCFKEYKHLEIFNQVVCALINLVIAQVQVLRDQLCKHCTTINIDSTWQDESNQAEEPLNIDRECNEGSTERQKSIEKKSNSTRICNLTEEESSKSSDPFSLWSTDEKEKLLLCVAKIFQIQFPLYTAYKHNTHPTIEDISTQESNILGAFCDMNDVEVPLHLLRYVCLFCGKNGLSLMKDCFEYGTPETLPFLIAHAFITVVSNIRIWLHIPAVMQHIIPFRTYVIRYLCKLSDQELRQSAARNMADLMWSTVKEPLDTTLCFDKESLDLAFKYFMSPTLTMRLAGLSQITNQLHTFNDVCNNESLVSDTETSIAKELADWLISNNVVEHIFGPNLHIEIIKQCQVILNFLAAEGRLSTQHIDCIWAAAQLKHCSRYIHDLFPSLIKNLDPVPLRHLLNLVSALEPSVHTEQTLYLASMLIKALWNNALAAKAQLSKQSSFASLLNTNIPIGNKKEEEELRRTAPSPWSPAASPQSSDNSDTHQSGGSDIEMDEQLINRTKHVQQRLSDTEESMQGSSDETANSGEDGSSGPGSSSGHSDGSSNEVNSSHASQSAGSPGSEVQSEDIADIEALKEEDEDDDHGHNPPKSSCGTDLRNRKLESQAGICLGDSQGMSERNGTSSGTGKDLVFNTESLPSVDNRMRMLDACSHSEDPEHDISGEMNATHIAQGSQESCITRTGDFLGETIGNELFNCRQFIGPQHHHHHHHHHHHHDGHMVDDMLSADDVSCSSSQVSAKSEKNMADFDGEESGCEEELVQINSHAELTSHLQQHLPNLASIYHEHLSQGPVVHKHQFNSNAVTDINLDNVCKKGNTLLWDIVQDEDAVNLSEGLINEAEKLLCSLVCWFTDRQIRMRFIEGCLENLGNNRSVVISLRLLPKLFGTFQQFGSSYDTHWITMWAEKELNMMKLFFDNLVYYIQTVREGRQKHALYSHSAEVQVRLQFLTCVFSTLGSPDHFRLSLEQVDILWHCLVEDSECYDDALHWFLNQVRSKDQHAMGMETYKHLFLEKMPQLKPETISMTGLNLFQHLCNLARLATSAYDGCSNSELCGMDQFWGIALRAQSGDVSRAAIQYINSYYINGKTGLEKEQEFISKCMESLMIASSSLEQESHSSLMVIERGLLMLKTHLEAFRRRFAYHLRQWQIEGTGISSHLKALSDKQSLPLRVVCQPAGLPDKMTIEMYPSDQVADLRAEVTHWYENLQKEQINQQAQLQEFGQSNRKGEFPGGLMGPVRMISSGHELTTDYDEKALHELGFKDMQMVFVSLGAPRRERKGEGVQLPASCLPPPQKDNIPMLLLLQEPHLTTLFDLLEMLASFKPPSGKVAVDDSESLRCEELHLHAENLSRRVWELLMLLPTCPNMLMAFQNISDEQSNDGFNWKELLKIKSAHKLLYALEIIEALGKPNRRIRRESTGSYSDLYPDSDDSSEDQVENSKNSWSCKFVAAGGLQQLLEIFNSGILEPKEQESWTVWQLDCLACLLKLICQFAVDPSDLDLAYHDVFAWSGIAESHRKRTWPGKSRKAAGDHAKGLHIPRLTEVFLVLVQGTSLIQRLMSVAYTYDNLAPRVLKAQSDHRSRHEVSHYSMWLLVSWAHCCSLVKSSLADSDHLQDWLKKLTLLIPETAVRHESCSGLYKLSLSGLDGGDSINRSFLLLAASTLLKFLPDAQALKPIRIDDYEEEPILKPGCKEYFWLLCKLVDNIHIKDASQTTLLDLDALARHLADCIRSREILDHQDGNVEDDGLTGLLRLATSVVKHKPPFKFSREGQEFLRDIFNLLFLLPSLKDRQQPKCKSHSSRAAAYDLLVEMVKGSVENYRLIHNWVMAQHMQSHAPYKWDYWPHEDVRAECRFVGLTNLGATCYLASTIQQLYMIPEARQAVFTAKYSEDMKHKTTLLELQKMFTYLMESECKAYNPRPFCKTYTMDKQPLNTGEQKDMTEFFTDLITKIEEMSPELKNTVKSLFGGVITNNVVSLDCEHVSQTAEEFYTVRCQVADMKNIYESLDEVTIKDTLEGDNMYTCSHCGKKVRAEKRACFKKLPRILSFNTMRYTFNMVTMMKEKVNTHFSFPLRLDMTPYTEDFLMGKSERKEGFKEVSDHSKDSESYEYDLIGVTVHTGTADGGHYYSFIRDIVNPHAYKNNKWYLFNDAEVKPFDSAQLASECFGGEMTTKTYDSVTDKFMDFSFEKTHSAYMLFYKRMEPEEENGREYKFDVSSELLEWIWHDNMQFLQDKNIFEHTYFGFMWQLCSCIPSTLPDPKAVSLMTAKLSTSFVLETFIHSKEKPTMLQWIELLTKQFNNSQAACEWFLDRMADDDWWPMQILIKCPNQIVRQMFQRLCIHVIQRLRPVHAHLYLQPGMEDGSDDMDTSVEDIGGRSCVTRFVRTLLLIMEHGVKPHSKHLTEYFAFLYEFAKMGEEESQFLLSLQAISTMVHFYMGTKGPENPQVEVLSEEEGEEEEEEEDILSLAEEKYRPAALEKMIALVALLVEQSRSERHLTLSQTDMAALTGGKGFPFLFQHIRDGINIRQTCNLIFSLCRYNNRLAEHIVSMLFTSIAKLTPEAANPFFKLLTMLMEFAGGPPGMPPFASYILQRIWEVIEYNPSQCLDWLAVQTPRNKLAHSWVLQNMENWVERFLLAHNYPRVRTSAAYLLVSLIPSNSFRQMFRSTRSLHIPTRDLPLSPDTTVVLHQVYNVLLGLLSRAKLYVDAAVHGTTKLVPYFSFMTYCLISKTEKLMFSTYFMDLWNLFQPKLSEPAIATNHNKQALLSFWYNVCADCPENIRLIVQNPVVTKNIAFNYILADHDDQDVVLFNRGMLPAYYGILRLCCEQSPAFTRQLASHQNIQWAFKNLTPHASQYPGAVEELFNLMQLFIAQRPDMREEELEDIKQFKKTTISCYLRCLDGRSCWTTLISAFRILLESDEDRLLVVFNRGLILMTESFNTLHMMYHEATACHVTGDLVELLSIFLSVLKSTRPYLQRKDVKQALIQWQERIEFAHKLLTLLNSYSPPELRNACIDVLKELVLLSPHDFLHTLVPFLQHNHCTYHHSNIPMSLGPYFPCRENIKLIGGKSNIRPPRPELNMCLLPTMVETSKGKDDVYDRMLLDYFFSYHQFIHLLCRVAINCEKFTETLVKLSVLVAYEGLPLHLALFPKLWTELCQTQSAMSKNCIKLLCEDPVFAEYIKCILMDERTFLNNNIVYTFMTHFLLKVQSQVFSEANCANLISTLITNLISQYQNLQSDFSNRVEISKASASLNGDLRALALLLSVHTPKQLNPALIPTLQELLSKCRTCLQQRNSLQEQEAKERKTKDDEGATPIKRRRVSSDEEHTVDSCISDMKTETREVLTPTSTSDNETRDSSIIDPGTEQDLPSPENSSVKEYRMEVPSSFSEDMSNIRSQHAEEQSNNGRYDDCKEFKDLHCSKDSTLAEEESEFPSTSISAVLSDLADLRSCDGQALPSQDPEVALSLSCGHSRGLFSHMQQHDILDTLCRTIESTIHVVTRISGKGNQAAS

Cc1ccccc1CN(C)C(=O)CCl
inactive: [1] -0.547 | [2] -0.347 | [3] -0.741 | [4] -0.049 | [5] -0.831
